The campaign covered roughly 5,500 compounds. About 2,000 (36%) were called active. Another 18% or so got no clear call; they are omitted. Cut-off read from the data, not from the text of the source: active = normalized growth mostly below about 0.91 (no sharp cut-off); inconclusive = no clear call, values can overlap the other calls; inactive = mostly above about 0.92. The list shows a part of the results.
Experiment: chemical genetic growth profiling, strain panel (AID 1159580);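 note: tested at 20 µM; growth read once vehicle control cultures reached saturation at 30 °C; 1 = growth at the plate median or of vehicle wells; lower values mean less growth of the strain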
Details: growth OD

Measured: normalized growth

C#CCCCCCCCCCCCC(=O)CC(O)COC(C)=O (centres undefined)
inactive: S. cerevisiae deletion strains, locus YJR043C, strain POL32, hits give low values 0.865 | S. cerevisiae deletion strains, locus YKL009W, strain mrt4, hits give low values 0.901 | S. cerevisiae deletion strains, locus YKL068W, hits give low values 0.977 | S. cerevisiae deletion strains, locus YKL085W, strain MDH1 (second series), hits give low values 0.958 | S. cerevisiae deletion strains, locus YKL085W, strain MDH1, hits give low values 0.958 | S. cerevisiae deletion strains, locus YKL160W, strain elf1, hits give low values 0.969 | S. cerevisiae deletion strains, locus YKR026C, strain gcn3, hits give low values 0.991 | S. cerevisiae deletion strains, locus YKR091W, strain srl3, hits give low values 0.988 | S. cerevisiae deletion strains, locus YLL001W, strain dnm1, hits give low values 1 | S. cerevisiae deletion strains, locus YLL026W, hits give low values 0.995 | S. cerevisiae deletion strains, locus YLL041C, strain sdh2, hits give low values 0.989 | S. cerevisiae deletion strains, locus YLR027C, strain aat2, hits give low values 0.994 | S. cerevisiae deletion strains, locus YLR039C, strain RIC1, hits give low values 0.688 | S. cerevisiae deletion strains, locus YLR102C, strain apc9, hits give low values 0.97 | S. cerevisiae deletion strains, locus YLR221C, strain rsa3, hits give low values 0.935 | S. cerevisiae deletion strains, locus YLR258W, strain gsy2, hits give low values 0.972 | S. cerevisiae deletion strains, locus YLR262C, strain YPT6, hits give low values 0.655 | S. cerevisiae deletion strains, locus YLR342W, strain FKS1 (second series), hits give low values 0.794 | S. cerevisiae deletion strains, locus YLR342W, strain FKS1, hits give low values 0.953 | S. cerevisiae deletion strains, locus YLR357W, strain rsc2, hits give low values 1.01 | S. cerevisiae deletion strains, locus YLR370C, strain arc18, hits give low values 0.978 | S. cerevisiae deletion strains, locus YLR371W, strain rom2, hits give low values 0.964 | S. cerevisiae deletion strains, locus YLR384C, strain iki3, hits give low values 0.996 | S. cerevisiae deletion strains, locus YML016C, strain PPZ1, hits give low values 0.994 | S. cerevisiae deletion strains, locus YML120C, strain ndi1, hits give low values 0.986 | S. cerevisiae deletion strains, locus YML124C, strain tub3, hits give low values 0.974 | S. cerevisiae deletion strains, locus YMR058W, strain fet3, hits give low values 0.97 | S. cerevisiae deletion strains, locus YMR078C, strain ctf18, hits give low values 0.961 | S. cerevisiae deletion strains, locus YMR125W, strain sto1, hits give low values 0.979 | S. cerevisiae deletion strains, locus YMR129W, hits give low values 0.999 | S. cerevisiae deletion strains, locus YMR205C, strain PFK2, hits give low values 0.893 | S. cerevisiae deletion strains, locus YMR231W, strain pep5, hits give low values 0.957 | S. cerevisiae deletion strains, locus YMR307W, strain GAS1, hits give low values 0.99 | S. cerevisiae deletion strains, locus YNL128W, strain TEP1, hits give low values 0.872 | S. cerevisiae deletion strains, locus YNL209W, strain ssb2, hits give low values 0.981 | S. cerevisiae deletion strains, locus YNL248C, strain rpa49, hits give low values 0.973 | S. cerevisiae deletion strains, locus YNL250W, strain rad50, hits give low values 0.989 | S. cerevisiae deletion strains, locus YNL271C, strain bni1, hits give low values 0.965 | S. cerevisiae deletion strains, locus YNL322C, strain KRE1 (second series), hits give low values 0.985 | S. cerevisiae deletion strains, locus YNL322C, strain KRE1, hits give low values 0.971 | S. cerevisiae deletion strains, locus YNR049C, strain mso1, hits give low values 0.982 | S. cerevisiae deletion strains, locus YNR052C, strain pop2, hits give low values 0.931 | S. cerevisiae deletion strains, locus YOL006C, strain TOP1, hits give low values 0.637 | S. cerevisiae deletion strains, locus YOL012C, strain htz1 0.999 | S. cerevisiae deletion strains, locus YOR001W, strain rrp6, hits give low values 0.966 | S. cerevisiae deletion strains, locus YOR069W, strain VPS5, hits give low values 0.978 | S. cerevisiae deletion strains, locus YOR070C, strain gyp1, hits give low values 0.964 | S. cerevisiae deletion strains, locus YOR080W, strain dia2, hits give low values 0.977 | S. cerevisiae deletion strains, locus YOR083W, strain WHI5, hits give low values 0.967 | S. cerevisiae deletion strains, locus YOR106W, strain vam3, hits give low values 0.889 | S. cerevisiae deletion strains, locus YOR136W, strain idh2, hits give low values 0.929 | S. cerevisiae deletion strains, locus YOR265W, strain rbl2, hits give low values 0.982 | S. cerevisiae deletion strains, locus YOR270C, strain vph1, hits give low values 0.932 | S. cerevisiae deletion strains, locus YOR290C, strain snf2, hits give low values 0.903 | S. cerevisiae deletion strains, locus YOR316C, strain cot1, hits give low values 0.962 | S. cerevisiae deletion strains, locus YPL051W, strain arl3, hits give low values 0.926 | S. cerevisiae deletion strains, locus YPL078C, strain atp4, hits give low values 0.976 | S. cerevisiae deletion strains, locus YPL106C, strain sse1, hits give low values 1.01 | S. cerevisiae deletion strains, locus YPL240C, strain hsp82, hits give low values 0.977 | S. cerevisiae deletion strains, locus YPL241C, strain CIN2, hits give low values 0.96 | S. cerevisiae deletion strains, locus YPR119W, strain clb2, hits give low values 0.98 | S. cerevisiae deletion strains, locus YPR141C, strain kar3, hits give low values 0.959 | S. cerevisiae deletion strains, locus YPR167C, strain met16, hits give low values 0.947
active: S. cerevisiae deletion strains, locus YJR075W, strain HOC1, hits give low values 0.771 | S. cerevisiae deletion strains, locus YKL190W, strain CNB1, hits give low values 0.82 | S. cerevisiae deletion strains, locus YKR001C, strain vps1, hits give low values 0.754 | S. cerevisiae deletion strains, locus YLR058C, strain SHM2, hits give low values 0.86 | S. cerevisiae deletion strains, locus YLR262C, strain YPT6 (second series), hits give low values 0.807 | S. cerevisiae deletion strains, locus YLR268W, strain sec22, hits give low values 0.784 | S. cerevisiae deletion strains, locus YLR320W, strain mms22, hits give low values 0.845 | S. cerevisiae deletion strains, locus YLR330W, strain CHS5, hits give low values 0.753 | S. cerevisiae deletion strains, locus YLR418C, strain cdc73, hits give low values 0.364 | S. cerevisiae deletion strains, locus YML032C, strain rad52, hits give low values 0.86 | S. cerevisiae deletion strains, locus YMR223W, strain ubp8, hits give low values 0.841 | S. cerevisiae deletion strains, locus YMR263W, strain SAP30, hits give low values 0.848 | S. cerevisiae deletion strains, locus YNL067W, strain RPL9B, hits give low values 0.742 | S. cerevisiae deletion strains, locus YNL071W, strain lat1, hits give low values 0.748 | S. cerevisiae deletion strains, locus YNL153C, strain GIM3, hits give low values 0.826 | S. cerevisiae deletion strains, locus YNL233W, strain BNI4, hits give low values 0.685 | S. cerevisiae deletion strains, locus YNL298W, strain CLA4, hits give low values 0.898 | S. cerevisiae deletion strains, locus YNL307C, strain MCK1, hits give low values 0.166 | S. cerevisiae deletion strains, locus YOL147C, strain pex11, hits give low values 0.71 | S. cerevisiae deletion strains, locus YOR061W, strain CKA2, hits give low values 0.514 | S. cerevisiae deletion strains, locus YOR144C, strain elg1, hits give low values 0.93 | S. cerevisiae deletion strains, locus YOR184W, strain ser1, hits give low values 0.62 | S. cerevisiae deletion strains, locus YPL055C, strain LGE1, hits give low values 0.612 | S. cerevisiae deletion strains, locus YPR163C, strain tif3, hits give low values 0.626 | S. cerevisiae deletion strains, strain wtn01, hits give low values 0.801 | S. cerevisiae strains, strain wild type, hits give low values 0.83

— PubChem BioAssay AID1159580 (chemical genetic matrix, 2015)
